This is a sample that favours compounds with a hit; in the whole collection about 4.6% have one here.
tim23-1 inh = growth inhibitors of tim23-1 mutant yeast, primary screen, luminescence, uHTS; S. cerevisiae tim23-1 growth, BacTiter-Glo luminescence, 24 h; inhibition, % at 20 µM; 1.3% of 330,000 active;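 active = growth inhibition of the mutant yeast at or above 50%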;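 also: temperature-sensitive mutant grown at 25 °C; plate controls were DMSO-treated mutant yeast for no effect and medium wells lacking yeast for full effect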
tim10-1 inh = growth inhibitors of tim10-1 mutant yeast, primary screen, luminescence, uHTS. S. cerevisiae tim10-1 ts strain growth, BacTiter-Glo, 24 h. inhibition, % at 20 µM. 2.2% of 330,000 active. AID 463190, 2010;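 active = inhibition of at least 40%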;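 also: mutant grown at 25 °C; 0% = DMSO wells with yeast and 100% = wells holding no yeast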
PfHsp90 yeast 2 = growth inhibition of PfHsp90-expressing yeast, primary screen, antimalarial PfHsp90 inhibitor project, S. cerevisiae, BacTiter-Glo luminescence, single point, set 2; 0.32% of 310,000 active; BacTiter-Glo ATP, 48 h; yeast lacking PDR1 and PDR3 efflux regulators; inhibition, % at 9.4 µM;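 active = every replicate shows inhibition above about 80%, whatever the replicate mean, limit read from the data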;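 also: 0% = DMSO neutral controls and 100% = 20 µM radicicol positive controls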
V-ATPase pHluor = regulators of yeast V-ATPase proton pumping, primary screen, pHLuorin cytosolic pH fluorescence; S. cerevisiae; response, % at 10 µM; 0.37% of 350,000 active; AID 504577, 2011; in the data active = response mostly above about 7.3%, no sharp cut-off; inactive = mostly below about 5.4%; also: actives read high
TIM10 inh = growth inhibitors of isogenic TIM10 control yeast, primary screen, counter-screen for tim10-1 yeast inhibitor project, luminescence, uHTS; S. cerevisiae TIM10 strain growth, BacTiter-Glo luminescence, 24 h; inhibition, % at 10 µM; 1.4% of 330,000 active; AID 463195, 2010;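 active = inhibition of 40% or more at the single tested concentration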;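 also: wild-type TIM10 isogenic control strain grown at permissive 25 °C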
SKKanGAS inh = S. pyogenes SKKanGAS growth inhibitors in kanamycin, primary screen, streptokinase expression inhibitor project, SKKanGAS strain, BacTiter-Glo luminescence. inhibition, % at 7.5 µM. 6 h. 1.3% of 300,000 active;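 active = mean replicate score, as percent of positive control median, at least 50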;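 also: strain carries kanamycin resistance gene driven by streptokinase promoter and grows in 40 µg/ml kanamycin; loss of luminescence reflects streptokinase promoter inhibition or plain growth inhibition; 0% = median of DMSO wells and 100% = positive control at its reference dose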
TIM10 conf = growth inhibitors of wild-type TIM10 yeast, confirmation, counter-screen for tim10-1 synthetic lethality project, single concentration, luminescence, S. cerevisiae. 63% of 4,600 active. AID 463215, 2010. S. cerevisiae tim10 strain growth, BacTiter-Glo luminescence, 24 h. shares compounds with TIM10 inh. inhibition, % at 10 µM;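 active = inhibition of yeast growth at or above a set limit in either of two replicates at 10 µM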;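 also: this counterscreen used the strain with wild-type TIM10; 0% = yeast with DMSO and 100% = medium wells lacking yeast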
* = called active by the depositor; nt = no result given.

SMILES	tim23-1 inh	tim10-1 inh	PfHsp90 yeast 2	V-ATPase pHluor	TIM10 inh	SKKanGAS inh	TIM10 conf
Cc1nc(NC(=O)CSc2nnc(Cn3nnc4ccccc43)n2C)sc1C	3	9	-5	-4	0	-5	nt
CCCCOC(=O)c1ccc(NC(=O)c2ccoc2C)cc1	27	34	5	1	41*	3	2
O=C(CN(C(=O)CCC(=O)Nc1nccs1)c1cccc(C(F)(F)F)c1)NCC1CCCO1 (stereo not drawn)	16	-17	-22	3	1	-1	nt
O=C(Nc1ccccc1C(=O)NCCc1ccccc1)c1ccco1	23	21	-18	1	97*	7	-10
Cc1cc(C)nc(SCc2cc(=O)c(OC(=O)c3ccco3)co2)n1	37	18	-8	5	42*	2	37*
N#C/C(=C\c1cccnc1)c1nc2ccccc2[nH]1	13	19	nt	-5	75*	-3	-2
CCCN(CCC)CCCNC(=O)c1cc2cc3ccc(OC)cc3nc2o1	50	36	-24	-2	65*	1	-33
O=[N+]([O-])c1cc(C(F)(F)F)ccc1N1CCN(S(=O)(=O)c2ccc3c(c2)CCCC3)CC1	7	18	-5	1	4	9	nt
CC12CCC(C(=O)Nc3c(Cl)cccc3Cl)(C(Br)C1=O)C2(C)C (stereo not drawn)	17	2	-13	-9	-8	3	nt
O=C(CCl)Oc1ccc2occ(C(=O)c3cccs3)c2c1	-20	17	1	0	61*	-8	41*
CN1c2ccccc2Oc2nnc(Cl)cc21	43	30	7	3	48*	11	50*
COc1ccc(CN2CCC(Oc3cc(C(=O)NC4CC4)ccc3OC)CC2)c(O)c1	0	-10	2	-1	83*	-2	0
N=c1oc2ccc3ccccc3c2cc1C(N)=S	42	20	14	-2	42*	-10	39*
CC(=O)Nc1cccc(C(=O)OCC(=O)N2CCC(c3ccccc3)=N2)c1	15	13	13	-2	11	-8	nt
O=C(Nc1cccc(-n2cnnn2)c1)c1ccc(OC(F)(F)F)cc1	0	10	-6	3	11	-5	nt
c1ccc(Cc2nc3ccccc3n2Cc2ccccc2)cc1	14	29	-10	5	44*	10	32*
O=C(NCc1ccccc1)c1cccc(NC(=O)C2CCCC2)c1	nt	nt	26	0	nt	nt	nt
CCCn1c2c(c(O)c(C(=O)Nc3ncccc3C)c1=O)CCCC2	49	25	0	0	45*	-1	8
CC1(C)Nc2ccccc2N(Cc2ccc([N+](=O)[O-])cc2)C1=O	2	-6	11	-1	-32	-7	nt
CC(C)CC(=O)NC(=S)Nc1ccc(NC(=O)c2ccco2)cc1	40	15	30	-2	46*	-1	-23
COc1cc(N=C2C(=O)N3c4c(cccc42)C(C)=CC3(C)C)cc(OC)c1	28	20	-7	1	16	0	nt
O=C(COc1cc(O)c2c(=O)c3ccccc3oc2c1)OCc1ccccc1	-1	4	-1	3	3	7	nt
CCOC(=O)c1cnn(-c2nc(-c3ccc(F)cc3)cs2)c1C(F)(F)F	23	25	-9	3	45*	39	26
Cc1ccc(NC(=S)NC(=O)C2CCCC2)c(Br)c1	45	27	-24	3	41*	nt	35*
O=C(Nc1cccnc1)c1ccc([N+](=O)[O-])s1	44	14	-1	0	56*	nt	53*
SMILES	tim23-1 inh	tim10-1 inh	PfHsp90 yeast 2	V-ATPase pHluor	TIM10 inh	SKKanGAS inh	TIM10 conf
CCOC(=O)CSc1nc2ccccc2n2c(C)nnc12	11	-4	4	-2	2	-5	nt
COc1ccc(NC(=S)NNC(=O)COc2ccc(Cl)cc2Cl)cc1	41	30	-22	0	47*	-6	-13
CCOC(=O)c1cc2c(ccc3ccccc32)oc1=O	26	22	-19	1	47*	-1	49*
C=CCn1c(SCc2c(Cl)cccc2Cl)nnc1-c1cccnc1	27	39	-3	3	41*	5	17
O=C1CSC(c2ccc(Cl)cc2Cl)N1c1ccccn1 (stereo not drawn)	9	29	-10	-1	7	-2	nt
Cc1ccc(N/N=C(\Cc2nc3ccccc3[nH]2)c2ccccc2)cc1	nt	nt	-35	-1	nt	nt	nt
Cc1ccccc1-c1noc(N)c1C#N	24	38	33	2	31	2	nt
O=[N+]([O-])CC(c1ccccc1)c1c[nH]c2ccccc12 (stereo not drawn)	39	19	nt	7	45*	10	55*
O=C(COC(=O)c1ccccc1Nc1ccc(SC(F)F)cc1)NC1CC1	27	31	5	-1	51*	41	37*
COC(=O)CCC(=O)Nc1nccs1	7	5	1	-2	-9	2	nt
COc1cc(C(=O)Nc2ccc(N3CCCS3(=O)=O)cc2)c([N+](=O)[O-])cc1OC	8	-1	nt	-3	9	-2	nt
CCN1C(=O)N[C@@H](CCc2ccccc2)[C@@H](C(=O)OC)[C@H]1C	9	-7	nt	14	-12	1	nt
COC(=O)c1cc(C(=O)NCC2CCCCC2)cc([N+](=O)[O-])c1	26	-11	-27	5	8	2	nt
Cc1ccc(NS(=O)(=O)c2ccc(NC(=O)c3ccc(Br)o3)cc2)c(C)c1	17	26	nt	-5	42*	44	2
COc1ccc(CN2C(=O)c3ccc(C(=O)O)cc3C2=O)cc1	8	-9	18	0	13	-2	nt
O=C(Nc1nc(N2C(=O)c3ccccc3C2=O)n(-c2ccccc2)n1)c1ccccc1	0	6	14	0	7	-6	nt
N/C(=N\OC(=O)/C=C/c1ccccc1Cl)c1ccccn1	48	36	-19	-3	51*	-9	55*
COc1ccc(NC(=O)c2cc3c(-c4ccc(OC)c(OC)c4)nn(C)c3s2)cc1OC	35	34	-30	-1	40*	38	27*
Cc1[nH]c2ccccc2c1C(=O)COC(=O)c1ccc([N+](=O)[O-])s1	27	-18	13	3	71*	51*	83*
O=C(NC(=S)NNC(=O)c1ccco1)c1ccc(F)cc1	-16	39	-26	0	-4	45	nt
